Here are results for 8 compounds from PubChem BioAssay (NCI).

Some test systems named below: SR leukemia; RPMI-8226 leukemia; OVCAR-8 ovarian; OVCAR-5 ovarian; OVCAR-4 ovarian; SK-OV-3 ovarian; IGROV1 ovarian; OVCAR-3 ovarian; HS 578T breast; NCI/ADR-RES ovarian; T-47D breast; BT-549 breast; MDA-MB-435 melanoma; SW-620 colon; MCF7 breast; HCT-116 colon; HCC-2998 colon; KM12 colon; MDA-MB-468 breast.
Common to all, as to test: NCI-60 one-dose screen, 48 h (100 = growth as untreated, 0 = no growth, -100 = all killed)
Conditions in all cases: 10 µM unless noted

Each structure is given as a SMILES string. About 83,000 compounds went through this panel and 20% of them were active in at least one assay; those are over-represented in the sample as a whole.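 96-well plates, one dose, 48 hours. Percent growth reported; active if below 10.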 Unmarked numbers belong to inactive results. The source made the active and inactive calls.

With `COc1ccc(-c2c(Nn3cnnn3)no[n+]2[O-])cc1`, the growth was 38.7% with SR leukemia; 42% in the test with RPMI-8226 leukemia; 46.4% with OVCAR-8 ovarian; 85.6% in the test on OVCAR-5 ovarian; 53.4% with OVCAR-4 ovarian; 91.1% in the test on SK-OV-3 ovarian. Moreover, the growth is 19.8% in the test with IGROV1 ovarian; 46.5% with OVCAR-3 ovarian; 50% in the test with HS 578T breast; 54.9% in the test with NCI/ADR-RES ovarian; 48.8% in the test with T-47D breast; 61.1% in the test with BT-549 breast. The growth in the test with MDA-MB-435 melanoma was 44.4%; in the test on SW-620 colon, 41.5%; with MCF7 breast it was 31%; in the test with HCT-116 colon, 23.8%; with HCC-2998 colon it was 56.2%; in the test on KM12 colon, 68.2%. The growth in the test on MDA-MB-468 breast was 46.3%.
Regarding `CCN1C(=O)/C(=N\N=C(/C)c2ccc3c(c2)Nc2ccccc2S3)c2cc(Cl)ccc21`, the growth with SR leukemia is 60.8%; with RPMI-8226 leukemia, 48%; with OVCAR-8 ovarian, 68.1%; in the test on OVCAR-5 ovarian, 83.7%; with OVCAR-4 ovarian it was 41.6%; in the test with SK-OV-3 ovarian it was 108%. The growth is 69.9% with IGROV1 ovarian; 55.6% with OVCAR-3 ovarian; 80% in the test with HS 578T breast; 68.8% in the test with NCI/ADR-RES ovarian; 34.3% with T-47D breast; 48.8% in the test on BT-549 breast. The growth was 29.6% in the test on MDA-MB-435 melanoma; 85.9% in the test on SW-620 colon; 17.6% in the test with MCF7 breast; 48.8% in the test on HCT-116 colon; 102% with HCC-2998 colon; 47.3% with KM12 colon. Further, in the test on MDA-MB-468 breast, the growth was 9.33% (active).
On to `COc1ccc2[nH]cc(-c3nnc(N)nc3-c3c[nH]c4ncc(Br)cc34)c2c1`, for which the growth in the test on SR leukemia was 67.8%; with RPMI-8226 leukemia, 76.8%; with OVCAR-8 ovarian it was 82.5%; in the test on OVCAR-5 ovarian, 97.9%; in the test on OVCAR-4 ovarian, 96.6%; in the test on SK-OV-3 ovarian, 76.2%. In addition, the growth is 48.3% in the test on IGROV1 ovarian; 104% in the test with OVCAR-3 ovarian; 70.1% in the test with HS 578T breast; 97.9% in the test on NCI/ADR-RES ovarian; 53.8% in the test on T-47D breast; 93% with BT-549 breast. In addition, the growth in the test with MDA-MB-435 melanoma was 102%; with SW-620 colon it was 88.8%; in the test with MCF7 breast, 62.2%; in the test on HCT-116 colon it was 75.2%; with HCC-2998 colon, 110%; in the test on KM12 colon, 91.4%. Moreover, the growth in the test with MDA-MB-468 breast was 79.9%.
Take `CCN(CC)c1ccc(/C=N/Nc2nc(-c3ccc(Br)cc3)cs2)c(O)c1`: the growth in the test with SR leukemia is 3.58% (active); in the test on RPMI-8226 leukemia it was 38.4%; in the test with OVCAR-8 ovarian, 81.6%; in the test with OVCAR-5 ovarian, 91.5%; in the test on OVCAR-4 ovarian, 70.2%; with SK-OV-3 ovarian, 103%. The growth with IGROV1 ovarian is 78.8%; in the test on OVCAR-3 ovarian, 61.3%; with HS 578T breast it was 102%; in the test on NCI/ADR-RES ovarian, 95.3%; in the test on T-47D breast, 80.9%; with BT-549 breast, 37.4%. The growth in the test on MDA-MB-435 melanoma was 64.5%; in the test with SW-620 colon, 10.5%; with MCF7 breast, 18.7%; with HCT-116 colon it was 18.3%; in the test on HCC-2998 colon, 100%; in the test on KM12 colon it was 86.3%. In addition, in the test with MDA-MB-468 breast, the growth is 69%.
Consider `CCCCSc1nc(NCCc2c[nH]c3ccccc23)c(C#N)c(-c2ccc(OC)cc2)n1`, for which the growth was 5.98% (active) in the test with SR leukemia; 30.7% in the test with RPMI-8226 leukemia; 79.2% in the test on OVCAR-8 ovarian; 87% with OVCAR-5 ovarian; 67.2% in the test with OVCAR-4 ovarian; 83.7% in the test on SK-OV-3 ovarian. Moreover, the growth was 102% in the test with IGROV1 ovarian; 83.6% in the test on OVCAR-3 ovarian; 47% in the test on HS 578T breast; 51.7% in the test with NCI/ADR-RES ovarian; 30.7% with T-47D breast; 99.4% in the test with BT-549 breast. In addition, the growth in the test with MDA-MB-435 melanoma is 72.2%; in the test on SW-620 colon, 52.8%; in the test on MCF7 breast, 17.7%; with HCT-116 colon, 21.4%; in the test with HCC-2998 colon, 49.2%; in the test on KM12 colon, 36.2%. Moreover, in the test with MDA-MB-468 breast, the growth was 51.1%.
Turning to `CN(C)CCCNC(=O)c1cc(NC(=O)c2cc(NC(=O)c3ccc(/C=C/c4ccccc4)cc3)cn2C)cn1C`, the growth with SR leukemia is -30.3% (active); in the test with RPMI-8226 leukemia it was -0.0203% (active); in the test with OVCAR-8 ovarian, 35.7%; with OVCAR-5 ovarian, 105%; with OVCAR-4 ovarian, 58.4%; with SK-OV-3 ovarian it was 88.7%. Besides, the growth was 78.3% with IGROV1 ovarian; 51.6% with OVCAR-3 ovarian; 94.6% in the test on HS 578T breast; 91.6% with NCI/ADR-RES ovarian; 54.5% in the test on T-47D breast; 69.2% in the test on BT-549 breast. Moreover, the growth with MDA-MB-435 melanoma is 58.6%; with SW-620 colon it was 7.42% (active); in the test on MCF7 breast, -85.9% (active); in the test with HCT-116 colon, 0.824% (active); in the test with HCC-2998 colon, 42.3%; in the test on KM12 colon it was -16.5% (active). Further, in the test on MDA-MB-468 breast, the growth is 37.4%.
`Cc1ccc([C@H]2C(C(=O)c3ccc(Cl)cc3)C3(N[C@@H]2c2ccccc2)C(=O)Nc2ccccc23)cc1` (some centres not stated): the growth was 23.3% in the test with SR leukemia; 6.4% (active) in the test with RPMI-8226 leukemia; 66% in the test with OVCAR-8 ovarian; 52.2% in the test with OVCAR-5 ovarian; 49.4% in the test on OVCAR-4 ovarian; 53.2% in the test on SK-OV-3 ovarian. Besides, the growth in the test on IGROV1 ovarian was 59.4%; in the test with OVCAR-3 ovarian, 37.3%; in the test on HS 578T breast it was 60.3%; with NCI/ADR-RES ovarian it was 35.4%; with T-47D breast it was 14.3%; with BT-549 breast, 50.7%. Also, the growth in the test with MDA-MB-435 melanoma is 26.8%; in the test with SW-620 colon, 29.9%; in the test on MCF7 breast, 16%; in the test on HCT-116 colon, 14%; in the test with HCC-2998 colon, 23.7%; in the test on KM12 colon, 25.9%. Besides, the growth in the test with MDA-MB-468 breast was 1.9% (active).
`COc1cc2nc(SCc3ccccc3)n(-c3ccc(Cl)cc3)c(=O)c2cc1OC`: the growth was 5.33% (active) in the test with SR leukemia; 34% in the test with RPMI-8226 leukemia; -19.9% (active) with OVCAR-8 ovarian; 34.3% in the test on OVCAR-5 ovarian; -55.6% (active) in the test with OVCAR-4 ovarian; -19.1% (active) in the test with SK-OV-3 ovarian. Also, the growth is 4.02% (active) in the test on IGROV1 ovarian; -42.6% (active) with OVCAR-3 ovarian; -9.89% (active) with HS 578T breast; -30.4% (active) with NCI/ADR-RES ovarian; 45% in the test on T-47D breast; 0.336% (active) in the test with BT-549 breast. Moreover, the growth with MDA-MB-435 melanoma is 30.3%; in the test with SW-620 colon, 9.44% (active); with MCF7 breast it was 14.7%; with HCT-116 colon, -41% (active); with HCC-2998 colon it was 20.3%; in the test on KM12 colon it was 40.5%. Further, the growth in the test with MDA-MB-468 breast was -10.9% (active).
